The campaign covered roughly 5,500 compounds. About 2,000 (36%) were called active. About 18% were inconclusive and are not listed. Rule as the data show it: active = normalized growth mostly below about 0.91 (no sharp cut-off); inconclusive = no clear call, values can overlap the other calls; inactive = mostly above about 0.92. This is one part of the list.
Assay: chemical genetic growth profiling, strain panel (AID 1159580);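 also: tested at 20 µM; growth read once vehicle control cultures reached saturation at 30 °C; 1 = growth at the plate median or of vehicle wells; lower values mean less growth of the strain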
Details: S. cerevisiae deletion strains, growth OD

Measured: normalized growth

CC(C)=CCOc1c2occc2cc2ccc(=O)oc12
active: locus YKL009W, strain mrt4, active compounds read low 0.844 | locus YKL068W, active compounds read low 0.898 | locus YKL085W, strain MDH1 (second series), active compounds read low 0.898 | locus YKL085W, strain MDH1, active compounds read low 0.898 | locus YKL160W, strain elf1, active compounds read low 0.898 | locus YKL190W, strain CNB1, active compounds read low 0.854 | locus YKR001C, strain vps1, active compounds read low 0.599 | locus YKR026C, strain gcn3, active compounds read low 0.905 | locus YKR091W, strain srl3, active compounds read low 0.929 | locus YLL001W, strain dnm1, active compounds read low 0.862 | locus YLL041C, strain sdh2, active compounds read low 0.919 | locus YLR027C, strain aat2, active compounds read low 0.893 | locus YLR039C, strain RIC1, active compounds read low 0.429 | locus YLR058C, strain SHM2, active compounds read low 0.748 | locus YLR102C, strain apc9, active compounds read low 0.843 | locus YLR221C, strain rsa3, active compounds read low 0.821 | locus YLR258W, strain gsy2, active compounds read low 0.908 | locus YLR262C, strain YPT6 (second series), active compounds read low 0.749 | locus YLR262C, strain YPT6, active compounds read low 0.448 | locus YLR268W, strain sec22, active compounds read low 0.695 | locus YLR320W, strain mms22, active compounds read low 0.652 | locus YLR330W, strain CHS5, active compounds read low 0.507 | locus YLR342W, strain FKS1 (second series), active compounds read low 0.416 | locus YLR342W, strain FKS1, active compounds read low 0.86 | locus YLR370C, strain arc18, active compounds read low 0.906 | locus YLR371W, strain rom2, active compounds read low 0.582 | locus YLR384C, strain iki3, active compounds read low 0.9 | locus YLR418C, strain cdc73, active compounds read low 0.28 | locus YML016C, strain PPZ1, active compounds read low 0.875 | locus YML032C, strain rad52, active compounds read low 0.676 | locus YML120C, strain ndi1, active compounds read low 0.875 | locus YML124C, strain tub3, active compounds read low 0.827 | locus YMR058W, strain fet3, active compounds read low 0.886 | locus YMR078C, strain ctf18, active compounds read low 0.781 | locus YMR125W, strain sto1, active compounds read low 0.826 | locus YMR129W, active compounds read low 0.921 | locus YMR205C, strain PFK2, active compounds read low 0.817 | locus YMR223W, strain ubp8, active compounds read low 0.736 | locus YMR307W, strain GAS1, active compounds read low 0.443 | locus YNL067W, strain RPL9B, active compounds read low 0.764 | locus YNL071W, strain lat1, active compounds read low 0.573 | locus YNL153C, strain GIM3, active compounds read low 0.73 | locus YNL233W, strain BNI4, active compounds read low 0.517 | locus YNL250W, strain rad50, active compounds read low 0.884 | locus YNL271C, strain bni1, active compounds read low 0.849 | locus YNL298W, strain CLA4, active compounds read low 0.823 | locus YNL307C, strain MCK1, active compounds read low 0.222 | locus YNL322C, strain KRE1 (second series), active compounds read low 0.904 | locus YNR049C, strain mso1, active compounds read low 0.914 | locus YNR052C, strain pop2, active compounds read low 0.877 | locus YOL006C, strain TOP1, active compounds read low 0.373 | locus YOL147C, strain pex11, active compounds read low 0.551 | locus YOR001W, strain rrp6, active compounds read low 0.89 | locus YOR069W, strain VPS5, active compounds read low 0.783 | locus YOR083W, strain WHI5, active compounds read low 0.86 | locus YOR136W, strain idh2, active compounds read low 0.851 | locus YOR144C, strain elg1, active compounds read low 0.717 | locus YOR184W, strain ser1, active compounds read low 0.459 | locus YOR270C, strain vph1, active compounds read low 0.592 | locus YOR290C, strain snf2, active compounds read low 0.787 | locus YOR316C, strain cot1, active compounds read low 0.86 | locus YPL051W, strain arl3, active compounds read low 0.908 | locus YPL055C, strain LGE1, active compounds read low 0.657 | locus YPL078C, strain atp4, active compounds read low 0.843 | locus YPL240C, strain hsp82, active compounds read low 0.912 | locus YPR119W, strain clb2, active compounds read low 0.837 | locus YPR141C, strain kar3, active compounds read low 0.869 | locus YPR163C, strain tif3, active compounds read low 0.34 | locus YPR167C, strain met16, active compounds read low 0.782 | strain wtn01, active compounds read low 0.708
inactive: locus YJR066W, strain TOR1, active compounds read low 0.891 | locus YLL026W, active compounds read low 0.931 | locus YLR113W, strain HOG1, active compounds read low 1.02 | locus YLR357W, strain rsc2, active compounds read low 0.871 | locus YMR231W, strain pep5, active compounds read low 0.936 | locus YNL183C, strain NPR1, active compounds read low 0.912 | locus YNL209W, strain ssb2, active compounds read low 0.936 | locus YNL248C, strain rpa49, active compounds read low 0.936 | locus YOL012C, strain htz1 0.448 | locus YOR061W, strain CKA2, active compounds read low 0.917 | locus YOR070C, strain gyp1, active compounds read low 0.93 | locus YOR080W, strain dia2, active compounds read low 0.921 | locus YOR106W, strain vam3, active compounds read low 0.881 | locus YOR231W, strain MKK1, active compounds read low 0.955 | locus YOR265W, strain rbl2, active compounds read low 0.93 | locus YPL106C, strain sse1, active compounds read low 0.941 | locus YPL256C, strain CLN2, active compounds read low 0.969

Reference: PubChem BioAssay AID1159580 (chemical genetic matrix, 2015)
